We go through 113 compounds from PubChem BioAssay AID434958 (Southern Research Specialized Biocontainment Screening …, 2010).

Hit rate of the full screen: of about 1,200 compounds, about 400 (33%) were called active. No rule for the calls is given here. Only a sample is shown. Entries with a potency or affinity are not part of this list.

The assay can be described thus: mammalian cell cytotoxicity, dose response, cytotoxicity control (AID 434958).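 Also: cells exposed to compound for 72 hours before readout.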 Conditions: cytotoxicity counter-screen; series mostly up to 40 µM. In general terms: A counterscreen serves to expose hits that act by an unwanted route or on another target.
Consider `CCC(C(=O)NC1C(=O)N2C(C(=O)O)=C(CSc3nnc(C)s3)CSC12)c1ccccc1` (stereo not drawn), for which the outcome was inactive.
`Cc1ccc(-n2nnnc2Sc2nc([N+](=O)[O-])nn2C)c(C)c1`: the call was inactive.
As to `Cn1nnnc1SCC(=O)Nc1ccccc1[N+](=O)[O-]`, the compound was classed as inactive.
For `O=C(Nc1ccccc1)Nc1csc2ccccc12`, the result was inactive.
As for `O=C(NC1CCCCC1)C1CCN(c2nccs2)CC1`, the outcome was inactive.
For the compound `O=C(NC1c2ccccc2-c2ccccc21)c1ccco1`, the compound was called inactive.
In the case of `Cc1ccc(/C=N/NC(=O)c2cccs2)s1` it was “inactive”; in that of `C/C(=N/NC(=O)c1cccs1)c1ccc(NC(=O)COc2ccc(Cl)cc2)cc1`, “inactive”; in that of `CCOc1ccc2nc(NC(=O)c3cnccn3)sc2c1`, “inactive”.
For the compound `Cc1cc(C)c(-c2c(O)c3ccccc3n(C)c2=O)c(C)c1`, the compound was classed as inactive.
Turning to `Cc1cc(Br)ccc1NC(=O)CN1C(=O)C2CC=CCC2C1=O` (stereo not drawn), the outcome was inactive.
In the case of `COc1cc(OC)cc(-c2c(C#Cc3ccsc3)c3cc(-c4ccc(OC)nc4)ccc3n2C)c1` it was “inactive”; in that of `CCOc1cccc(=O)c2c(C)n(Cc3ccccc3)c(C)c12`, “inactive”; in that of `CCOc1cc(N2CCOCC2)c(OCC)cc1NC(=O)c1cc(C)cc(C)c1`, “inactive”.
In the case of `Cn1c(=O)[nH]c(=O)c2c1nc(Br)n2CCC(=O)c1ccccc1` it was “inactive”; in that of `C=CCSc1nnc2c(n1)OC(c1c(C)[nH]n(-c3ccccc3)c1=O)Nc1ccccc1-2` (stereo not drawn), “inactive”; in that of `CCCCCc1ccc(-c2ccc(/C=C/C(N)=O)cc2)nc1`, “inactive”.
Regarding `CN1c2ccccc2C(=O)NC1c1ccc([N+](=O)[O-])s1` (stereo not drawn), the outcome was inactive.
Consider `Cc1cccc(Cl)c1NC(=S)NN`, for which the outcome was inactive.
Take `CCOC(=O)c1sc(NC(=O)Cn2nnc3sc4c(c3c2=O)CCC(C(C)(C)C)C4)nc1C` (stereo not drawn): the compound was classed as inactive.
In the case of `CC1CCCN(C(=O)C2CCN(c3ncnc4c3nc3n4CCCCC3)CC2)C1` (stereo not drawn) it was “inactive”; in that of `CCOC(=O)NC1c2ccccc2Oc2ccccc21`, “inactive”; in that of `O=C(NNC(=O)c1ccc(Oc2cc(Cl)cc(Cl)c2)o1)c1ccccc1`, “inactive”.
Turning to `CC(=O)c1ccccc1OCCOc1ncnc2sccc12`, the call was inactive.
As for `COc1ccc([N+](=O)[O-])cc1NS(=O)(=O)c1ccc(C(=O)N2CCCC2)cc1`, the compound was classed as inactive.
As for `O=C(Cc1ccccc1)NC(=S)Nc1ccc(N2CCCCC2)cc1`, the outcome was inactive.
On to `CC(=O)c1ccc(NC(=S)Nc2ccc(N3CCOCC3)cc2)cc1`, for which the compound was called inactive.
The value for `Cc1ccc(CNC(=O)c2cn(C)c3ccc(S(=O)(=O)N4CCOCC4)cc3c2=O)cc1` was “inactive”; that for `Cc1cccc2nc(COc3ccc4ccccc4c3Br)cn12` was “inactive”.
Take `COC(=O)C1=C(C)NC(=O)/C1=C\c1cc(C)n(-c2cc(C)cc(C)c2)c1C`: the outcome was inactive.
As to `CCOC(=O)CNC(=O)c1cccnc1Oc1ccc(Cl)cc1`, the result was inactive.
Take `COc1ccccc1NS(=O)(=O)c1cccc(N2CC(O)=C(c3ccccc3)C2=N)c1`: the compound was called inactive.
As to `O=C(CCN1C(=O)c2ccccc2S1(=O)=O)Nc1ccc(Cl)cc1`, the compound was called inactive.
In the case of `CCC(=O)NC(=S)Nc1ccc(NC(=O)c2ccccc2[N+](=O)[O-])cc1` it was “inactive”; in that of `CC(/C=N/NC(=O)c1cc(-c2cccs2)[nH]n1)=C\c1ccccc1`, “inactive”.
On to `Cc1ccc(C)c(SCc2noc(C(=O)NCC3CCCO3)c2C(=O)O)c1` (stereo not drawn), for which the compound was classed as inactive.
Regarding `COC(=O)c1ccc(/C=N/Nc2nc(-c3ccc(C)cc3)cs2)cc1`, the outcome was inactive.
As for `O=C(O)Cc1csc(Nc2cccc(Cl)c2)n1`, the compound was called inactive.
The value for `CCOC(=O)N1CCN(CC(=O)Nc2nnc(C(F)(F)F)s2)CC1` was “inactive”; that for `COC(=O)N1C(=O)[C@](Cc2ccccc2)(c2ccccc2)N1C(=O)OC` was “inactive”; that for `COc1ccc(Nc2cc(C(=O)NCc3ccco3)c3ccccc3n2)c(OC)c1` was “inactive”.
With `CCC(=O)Nc1cc(OC)c(NC(=O)c2ccccc2)cc1OC`, the compound was called inactive.
Consider `CC(C)C(=O)Nc1ccc(NC(=S)NC(=O)c2ccc([N+](=O)[O-])cc2)cc1`, for which the compound was classed as inactive.
With `Cn1c(O)c(C2=c3ccccc3=NC2=O)[nH]c1=S`, the compound was called inactive.
`C=CCNC1=C(Cl)C(=O)N(c2cccc(Cl)c2Cl)C1=O`: the outcome was inactive.
In the case of `O=C(CN1C(=O)c2cccc([N+](=O)[O-])c2C1=O)N1CCN(c2ccc(F)cc2)CC1` it was “inactive”.
In the case of `Cc1cc(C)c(O)c(-c2cc(C(=O)NCc3ccccc3)[nH]n2)c1`, the call was inactive.
The value for `CCCn1nc2cc(C(=O)NCCCCc3ccccc3)ccc2c1OCC` was “inactive”.
Consider `COCCCNc1nc(SCc2ccccc2)nc2sc3c(c12)CCC3`, for which the compound was classed as inactive.
Consider `CCC(CC)c1nnc(NC(=O)c2ccc(N3CCCCC3)c([N+](=O)[O-])c2)s1`, for which the call was inactive.
The value for `Cc1cc2ccccc2n1CCNC(=O)COc1ccccc1` was “inactive”; that for `Cc1ccc(C(=O)NCCc2nnc3ccc(SCC(=O)Nc4ccccc4C)nn23)cc1` was “inactive”; that for `CCN(CC)c1ccc(S(=O)(=O)N2CCOCC2)cc1NC(=O)CSc1cccc[n+]1[O-]` was “inactive”.
As for `O=C(CNc1ccccc1Cl)Nc1cc(S(=O)(=O)N2CCOCC2)ccc1Cl`, the compound was called inactive.
`CC(=O)COc1ccc2c3c(c(=O)oc2c1C)CCCCC3`: the call was inactive.
As to `CCOC(=O)Cn1nc(-c2ccc(C)cc2)c2ccccc2c1=O`, the result was inactive.
For `CCOC(=O)C1CCN(C(=O)CCCCn2c(=O)[nH]c3ccccc3c2=O)CC1`, the compound was called inactive.
In the case of `Cc1ccc(NC(=O)C2(c3ccccc3)CC2(Cl)Cl)cc1C` (stereo not drawn) it was “inactive”; in that of `CCOc1cc(/C=N\Nc2ccc([N+](=O)[O-])cc2)ccc1OCC(=O)Nc1ccc(C)c(C)c1`, “inactive”; in that of `Cc1ccccc1OCC(=O)Nc1ccccc1N1CCCCC1`, “inactive”.
In the case of `CN(C)C(=O)c1ccc(-n2nc(C(F)(F)F)c3c2CCCC3)cc1` it was “inactive”; in that of `CC(=O)Nc1cccc(/C(C)=N/NC(N)=S)c1`, “inactive”; in that of `Cc1c(-c2ccccc2)cnc2c(C)cccc12`, “inactive”.
Turning to `Cc1cc(NC(=O)COc2nnc(-c3ccccc3)c3ccccc23)no1`, the compound was classed as inactive.
In the case of `Cc1cc(NC(=O)CSc2ncnc3c2cnn3-c2ccccc2)no1` it was “inactive”; in that of `CCOC(=O)c1ccc(C(=O)NNC(=O)C2CC=CCC2)cc1` (stereo not drawn), “inactive”; in that of `O=C(Nc1ccccc1)c1c2c(nc3ccccc13)CCCC2`, “inactive”.
For the compound `CC12CCC(C/C1=N/NC(=O)Nc1ccccc1)C2(C)C` (stereo not drawn), the outcome was inactive.
As to `Cc1cc(C)c(C)c(S(=O)(=O)N2C(=S)NC(=O)C2C(C)C)c1C` (stereo not drawn), the call was inactive.
The value for `O=C(c1cc2c(s1)CCCC2)n1cccn1` was “inactive”; that for `O=C(N/N=C\c1cn[nH]c1-c1ccc(Cl)cc1)c1cccs1` was “inactive”; that for `O=C(CSc1nnc(SCc2ccc(Cl)cc2)s1)c1ccc2c(c1)OCO2` was “inactive”.
In the case of `C=CCSc1nc2c(c(-c3ccsc3)c1C#N)CN(C)CC2` it was “inactive”.
For the compound `O=C(NN1C(=O)C2C(C1=O)C1C=CC2C12CC2)c1ccncc1` (stereo not drawn), the call was inactive.
Take `O=c1[nH]c(CN(CCO)CCO)nc2c1C1(CCCCC1)Cc1ccccc1-2`: the compound was called inactive.
Take `CN(/N=C/c1ccncc1)c1cnc2ccccc2n1`: the result was inactive.
On to `c1ccc(-c2n[nH]c3c2CCC3)cc1`, for which the result was inactive.
In the case of `CSc1ncnc2c1ccn2CC(=O)Nc1ccc(C)c(C)c1` it was “inactive”; in that of `CCCOc1ccccc1NC(=O)/C=C/C(N)=O`, “inactive”; in that of `CC(=O)OCC(=O)Nc1ccc(C(C)=O)cc1`, “inactive”.
With `CC(C)(C)[C@@H]1C=C(C(=O)Nc2ccccc2)O[C@H](OCc2ccc(CO)cc2)C1`, the compound was classed as inactive.
The value for `Cc1cccnc1NC(=S)NC(=O)c1cncc(Br)c1` was “inactive”; that for `COc1ccc(CNC(=O)C2CCN(S(=O)(=O)c3c(C)noc3/C=C/N(C)C)CC2)cc1` was “inactive”.
On to `CC(C)(C)C1CCC(OCC(O)CN2CCN(c3ccccn3)CC2)CC1` (stereo not drawn), for which the compound was classed as inactive.
For the compound `COc1ccc(-c2csc(-c3cccs3)n2)c(OC)c1`, the outcome was inactive.
As to `CCC(=O)Oc1oc(-c2ccccc2)nc1C=Nc1ccc(C)cc1`, the call was inactive.
Regarding `CCn1cc(C(=O)O)c(=O)c2cc(F)c(N3CCN(C(=S)NC(=O)c4ccccc4C)CC3)cc21`, the outcome was inactive.
For the compound `COC(=O)c1cc(OC)c(OC)cc1NC(=S)N1CCN(C)CC1`, the result was inactive.
Turning to `Cc1nnc(SCC2=C(C(=O)O)N3C(=O)C(NC(=O)COc4ccc(F)cc4)C3SC2)s1` (stereo not drawn), the compound was called inactive.
In the case of `COc1ccc(C(=O)Nc2cccc3c2CCCC3)c(OC)c1`, the compound was classed as inactive.
For the compound `COc1cc(C(=S)N2CCOCC2)ccc1OC(=O)c1ccc([N+](=O)[O-])cc1[N+](=O)[O-]`, the compound was called inactive.
For `O=C(Oc1c(-c2ccccc2)c(=O)n2c3c(cccc13)CC2)c1cccc([N+](=O)[O-])c1`, the call was inactive.
In the case of `CC1CN(C(=S)NC(=O)c2cccc([N+](=O)[O-])c2)CC(C)O1` (stereo not drawn), the compound was called inactive.
Turning to `CN(C)c1ccc(/C=N/NC(N)=S)cc1[N+](=O)[O-]`, the outcome was inactive.
With `O=C(CCCCCN1C(=O)c2cccc([N+](=O)[O-])c2C1=O)Nc1ccccc1F`, the call was inactive.
In the case of `CC(=O)NC(=S)Nc1ccc(NC(=O)c2cccs2)cc1` it was “inactive”; in that of `CCN=c1scc(-c2ccccc2)n1/N=C/c1ccccn1`, “inactive”.
As to `CC1CCc2nc(NC(=O)C3COc4ccccc4O3)sc2C1` (stereo not drawn), the result was inactive.
The value for `COc1ccc(CCNCc2csc3nc4ccccc4n23)cc1OC` was “inactive”; that for `Cc1cc(C)cc(NC(=S)NN)c1` was “inactive”; that for `CSc1ccc(/C=C/C(=O)NC23CC4CC(CC(C4)C2)C3)cc1` was “inactive”.
Regarding `c1ccc(-c2cc3ccccc3[nH]2)cc1`, the outcome was inactive.
For `C/C(=N\NC(=O)c1cc2c(s1)CCC(C)C2)c1ccc[nH]1` (stereo not drawn), the compound was called inactive.
In the case of `Cc1cccc2c(C(=O)n3cccn3)cc(-c3ccccc3Cl)nc12` it was “inactive”; in that of `O=C(Oc1c(-c2ccccc2)c(=O)n2c3c(cccc13)CC2)c1ccc(F)cc1`, “inactive”.
On to `COc1ccc(OC)c(-c2cc(C(=O)Nc3c(C)n(C)n(-c4ccccc4)c3=O)no2)c1`, for which the result was inactive.
For the compound `COc1ccccc1-c1cc(C(=O)Nc2c(C)n(C)n(-c3ccccc3)c2=O)no1`, the result was inactive.
In the case of `O=C(CCSc1ccc(Cl)c(Cl)c1)NC12CC3CC(CC(C3)C1)C2` it was “inactive”; in that of `COc1ccnc(CS(=O)c2nc3cc(OC(F)F)ccc3[nH]2)c1OC` (stereo not drawn), “inactive”; in that of `O=C(CSc1ccc([N+](=O)[O-])cn1)Nc1ccc(N2CCOCC2)cc1`, “inactive”.
For the compound `O=C(Nc1ccc(N2CCCCC2)cc1)c1cc([N+](=O)[O-])cc([N+](=O)[O-])c1`, the result was inactive.
The value for `O=C(Nc1ccccc1N1CCCC1)c1ccc2c(c1)OCO2` was “inactive”; that for `CC(C(=O)Nc1cc([N+](=O)[O-])ccc1Cl)N1CCN(c2ccccc2O)CC1` (stereo not drawn) was “inactive”.
